Source: PubChem
Hits are enriched below; roughly 14% of the tested compounds scored in any of these assays.
FBPA Giardia inh: inhibitors of Giardia lamblia fructose-1,6-bisphosphate aldolase. actives 0.71% (n = 290,000). Potency, µM (series often up to 59.6 µM), without a hit: at the highest dose activity, negative = inhibition, usual class: inhibitors. purified Giardia FBPA; note: potency is the fitted concentration of half-maximal effect; nearly all actives have a fitted effect of over 55% in size
Target sequence (A8B2U2 whole entry, looked up): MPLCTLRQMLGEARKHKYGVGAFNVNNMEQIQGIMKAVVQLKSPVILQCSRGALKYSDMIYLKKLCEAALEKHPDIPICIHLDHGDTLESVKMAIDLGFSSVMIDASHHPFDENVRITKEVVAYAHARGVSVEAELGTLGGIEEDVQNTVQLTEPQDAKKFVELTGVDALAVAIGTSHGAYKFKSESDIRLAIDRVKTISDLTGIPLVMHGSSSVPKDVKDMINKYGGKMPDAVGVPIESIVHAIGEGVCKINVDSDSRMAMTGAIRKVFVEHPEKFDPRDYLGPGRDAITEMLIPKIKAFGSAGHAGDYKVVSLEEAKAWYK
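Giardia FBPA (40 nM reagent) was preincubated 10 min at RT with compound (up to 57.5 uM final), then substrate plus GAPDH/TPI/NAD/arsenate coupling system with diaphorase/resazurin was added; resorufin fluorescence (525/598 nm) was read after 20 min.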
Pf growth 48h: inhibits P. falciparum growth in the first generation, 48 h | P. falciparum luciferase growth in erythrocytes, 48 h | AID 504832 | Potency, µM (top dose mostly 28.7 µM), without a hit: top-dose activity change, negative = inhibition, actives largely listed as inhibitors | actives 5.9% (n = 310,000); note: potency is the fitted concentration of half-maximal effect
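Parasite viability was followed by luminescence of a genomically integrated firefly luciferase. Cultures held 0.1% parasitemia at 2% hematocrit (final), incubated under 5% CO2 at 37 C.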
Pf growth 96h: inhibits malaria parasite growth, 96 h; P. falciparum luciferase reporter growth, 96 h; Potency, µM (top dose mostly 28.7 µM), for inactives: at the top dose activity change, negative = inhibition, hits mostly inhibitors; actives 6.9% (n = 320,000); AID 504834; note: potency is the fitted concentration of half-maximal effect
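Erythrocytes infected with luciferase-expressing P. falciparum were dispensed at 2% hematocrit and 0.05% parasitemia (final), then incubated with compounds 96 hours at 37 C in 5% CO2. Luminescence after detection reagent addition reported growth.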
Sm TGR inh: blocks Schistosoma mansoni thioredoxin glutathione reductase. Q962Y6. actives 3% (n = 360,000). AID 485364. Potency, µM (titrated, usually from 114 µM), for the others: at the top dose activity change, negative = inhibition, actives largely listed as inhibitors. purified TGR, DTNB reduction, TNB absorbance 405 nm; note: potency is the fitted concentration of half-maximal effect; nearly all actives have a fitted effect of over 60% in size
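First, TGR (20 nM dispensed) and NADPH were mixed with compound. Second, a 15 min room-temperature incubation followed. Third, further NADPH and then DTNB were added to start the reaction. Finally, TNB absorbance was monitored kinetically.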
HCMV inh: human cytomegalovirus inhibition; HFF cells, HCMV-luciferase reporter, 72 h; active compounds read low; activity change, negative = inhibition, % at 57.5 µM; actives 4.5% (n = 410,000); in the data active = activity change below about -60%; inconclusive = no clear call, values can overlap the other calls; inactive = above about -39%
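Two-dose cell screen: HFF monolayers treated with compounds and infected with luciferase-expressing HCMV at 1 PFU/cell, 72 h at 37C, then lysed for luciferase measurement.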
* marks the source's active call; other numbers are inactive results; ? = inconclusive; nt = no result shown. Unless noted, calls come from the whole dose curve; as a rule, active = well fitted curve in the direction sought with a large enough effect; inconclusive = small, poorly fitted or top-dose-only effect, or another doubt; inactive = no such curve, though single readings can be large; an effect the other way counts as inactive or inconclusive. % is set by controls: 0 for no effect and ±100 for the full control effect.

SMILES | FBPA Giardia inh | Pf growth 48h | Pf growth 96h | Sm TGR inh | HCMV inh
CCc1ccc(Nc2n[n+](-c3ccccc3)c(-c3ccc(OCc4ccccc4)cc3)s2)cc1 | ? | ? | 2.9µM* | -25% | -96*
CCOC(=O)c1ccc(CN(Cc2ccc(F)cc2)S(=O)(=O)c2ccc(F)c(C(=O)Nc3cc(Cl)ccc3OC)c2)cc1 | nt | nt | nt | -3% | -38
Fc1ccccc1N1CCN(c2ncnc3c2nc2n3CCCCC2)CC1 | nt | nt | nt | 0% | 7
CN(CC(=O)Nc1cccc(F)c1)CC(=O)Nc1cccc(S(=O)(=O)N2CCCCCC2)c1 | -6% | ? | 0% | 11% | 0
Cc1c(Cl)cccc1NC(=O)C(=O)NCCc1csc(-c2cccc(F)c2)n1 | nt | nt | nt | -1% | -10
Cc1ccc(N(C(=O)CCC(=O)Nc2nccs2)C(C(=O)NC(C)(C)C)c2ccc(O)cc2)cc1 (stereo unspecified) | 2% | ? | 8.3µM* | nt | ?
CCn1c(SCC(=O)Nc2cccc(F)c2)nc2c(c1=O)SC(C)C2 (stereo unspecified) | 5% | 4.1µM* | 2.6µM* | -1% | 0
Cc1cccc2cc(CN(CC(C)C)S(=O)(=O)c3ccccc3)c(=O)[nH]c12 | nt | ? | 13µM* | 12% | -24
Cc1nnc(SCc2cc(=O)oc3cc(O)ccc23)n1Cc1ccccc1 | 10% | ? | 2.1µM* | -7% | 9
CC1(C)Cc2c(c(-c3ccco3)nc3sc4c(NCCO)ncnc4c23)CO1 | -1% | ? | ? | 14µM* | -75*
O=C(OCC(=O)N1CCCCC1)c1cc2ccccc2cc1O | -1% | 52% | 9.3µM* | -3% | -8
COc1cc(C(=O)c2ccc3c(c2)OCO3)cc(OC)c1OC | nt | nt | nt | nt | -83*
Cn1nc(C(F)(F)F)c(/C=N/OC(=O)c2ccccc2)c1Cl | 4% | 23% | 57% | -17% | 20
CCOc1ccc(N=C(C)C2=C(O)c3ccccc3C2=O)cc1 | -5% | 15% | 12% | 14% | 3
O=C(CN1CC(=O)Nc2ccccc21)Nc1ccc(F)c(F)c1 | ? | 39% | ? | 32µM* | -28
CCOc1ccc(CCNC(=O)C2CC(=O)N(c3ccc4c(c3)OCCO4)C2)cc1OCC (stereo unspecified) | nt | ? | 3.3µM* | 3% | -16
CCOC(=O)c1noc2nc(C)n(CC(=O)Nc3cc(Cl)ccc3OC)c(=O)c12 | nt | nt | nt | -5% | 16
O=C(Nc1ccc2c(c1)OCO2)c1ccc(Cl)cc1Cl | nt | ? | ? | -22% | 108
COc1ccc(Cl)cc1NC(=O)CCCS(=O)(=O)c1nc(-c2ccc(OC)c(OC)c2)cc(C(F)(F)F)n1 | nt | nt | nt | -9% | -99*
CC(C)(C)C(C(=O)n1cccc1C#N)c1ccccc1 (stereo unspecified) | nt | 21% | 25% | -5% | -14
Cc1ncc(C[n+]2csc(CCOP(=O)(O)O)c2C)c(N)n1 | nt | -71% | -98% | nt | nt
COc1cc(-c2nnc(SCC(=O)/C(C#N)=C(\C)N)o2)cc(OC)c1OC | 0% | ? | 9.3µM* | -24% | 84
O=c1c(Oc2ccccc2Br)c(C(F)(F)F)oc2c(CN3CCCC3)c(O)ccc12 | 2% | 10µM* | 2.1µM* | -20% | 42
COc1ccc2[nH]cc(S(=O)(=O)c3ccc(C)c(C)c3)c(=O)c2c1 | nt | nt | nt | 6% | 3
O/N=C\c1ccc2noc(-c3ccc(Cl)cc3)c2c1 | 6% | 24% | 114% | 0% | -38
SMILES | FBPA Giardia inh | Pf growth 48h | Pf growth 96h | Sm TGR inh | HCMV inh
CC(C)C[C@@H](CC(=O)N[C@@H](CCCN)CC(=O)N[C@@H]1CCCC[C@H]1C(=O)N[C@H](CC(=O)N[C@@H](CCC(=O)O)CC(=O)O)CC(C)C)NC(=O)[C@@H]1CNCC[C@H]1N | -22% | nt | nt | nt | nt
COc1ccc(OC)c(NS(=O)(=O)c2ccc3c(c2)n(C)c(=O)n3C)c1 | -17% | -10% | nt | 1% | 54
CC(C)CCSc1nc2c(c(=O)[nH]c(=O)n2C)n1CCCc1ccccc1 | 23% | 0% | 5.9µM* | -5% | -1
O=c1[nH][nH]c(=O)c2cc([N+](=O)[O-])ccc12 | nt | 19% | 32% | 5% | 4
Cc1ccc(NC(=O)CSc2ncc3c(n2)-c2ccccc2N(C)S3(=O)=O)c(Cl)c1 | nt | nt | nt | -10% | -28
CCCOc1ccc(/C=N/NC(=S)Nc2ccccc2[N+](=O)[O-])c(O)c1 | 23% | 2.6µM* | ? | -2% | -101*
CN(c1ccccc1C(=O)Nc1cccc(Br)c1)S(=O)(=O)c1ccccc1 | 9% | -6% | 208% | -17% | 42
O=c1c2sc3nc(N4CCOCC4)c4c(c3c2ncn1C(c1ccccc1)c1ccccc1)CCCC4 | nt | nt | nt | nt | -38
Cc1ccc(S(=O)(=O)N2CCCCC2)cc1NC(=O)COC(=O)CN1C(=O)NC2(CC(C)CC(C)(C)C2)C1=O (stereo unspecified) | nt | nt | nt | nt | 3
Cc1ccc(C)c(Cn2c3ccccc3c3cnn(CC(=O)NCCN4CCOCC4)c(=O)c32)c1 | -5% | ? | 9.3µM* | -19% | 52
CCC1(C(=O)c2ccccc2)C(c2ccc([N+](=O)[O-])cc2)C1(C(=O)OC)C(=O)OC (stereo unspecified) | 0% | 13µM* | 18% | -1% | -34
FC(F)(F)Oc1ccc(NC(=S)Nc2ccc(OC(F)(F)F)cc2)cc1 | -3% | ? | ? | -2% | -16
CCOC(=O)N1CCC(NC(=O)c2c(C)nn(-c3cccc(C)c3)c2-n2cccc2)CC1 | nt | nt | nt | 7% | 0
COc1nc2ccccc2nc1CCC(=O)O | 5% | 0% | ? | 0.1µM* | -19
CCOc1ccc(-c2cn(-c3ccccc3OC)c(=S)[nH]2)cc1 | 6% | ? | 21% | 8% | -80*
CCc1noc(C)c1C(=O)OC(C)C(=O)Nc1cc([N+](=O)[O-])ccc1OC (stereo unspecified) | nt | 6% | -11% | -3% | -12
O=C(N/N=C/c1sc2ccccc2c1O)c1cccc2ccccc12 | -4% | ? | -120% | -11% | -104*
CCOc1ccccc1Nc1nc(-c2sc(C)nc2C)cs1 | -5% | ? | -2% | 0% | 59
